Consider 21 compounds from PubChem BioAssay (NCATS).

Inconclusive results are not listed. Activity calls are given as the source filed them. Calls follow the shape of the dose curve; as a rule, active = well fitted curve in the direction sought with a large enough effect; inconclusive = small, poorly fitted or top-dose-only effect, or another doubt; inactive = no such curve, though single readings can be large; an effect the other way counts as inactive or inconclusive.

Chain of Protein phosphatase 1D (Homo sapiens) (O15297 whole entry, looked up): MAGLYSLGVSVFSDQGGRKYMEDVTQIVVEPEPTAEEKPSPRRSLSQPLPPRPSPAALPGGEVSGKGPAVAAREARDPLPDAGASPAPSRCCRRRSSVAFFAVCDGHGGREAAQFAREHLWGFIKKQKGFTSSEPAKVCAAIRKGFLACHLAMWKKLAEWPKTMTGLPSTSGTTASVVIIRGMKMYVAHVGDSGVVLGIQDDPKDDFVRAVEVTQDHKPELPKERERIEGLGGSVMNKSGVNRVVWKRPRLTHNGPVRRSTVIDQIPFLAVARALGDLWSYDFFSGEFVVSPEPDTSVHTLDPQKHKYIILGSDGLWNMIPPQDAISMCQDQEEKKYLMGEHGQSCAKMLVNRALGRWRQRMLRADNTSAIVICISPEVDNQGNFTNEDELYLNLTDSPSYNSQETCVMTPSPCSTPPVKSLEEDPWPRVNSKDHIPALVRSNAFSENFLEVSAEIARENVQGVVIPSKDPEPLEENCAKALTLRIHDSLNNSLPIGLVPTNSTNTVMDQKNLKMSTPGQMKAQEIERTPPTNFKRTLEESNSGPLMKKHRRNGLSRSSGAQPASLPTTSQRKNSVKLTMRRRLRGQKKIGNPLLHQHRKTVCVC

The first test addresses Protein phosphatase 1D (Homo sapiens) (UniProt O15297). Briefly: RapidFire Mass Spectrometry qHTS Assay for Modulators of WT P53-Induced Phosphatase 1 (WIP1) (AID 1347424). Also: potency is read from the fitted curve at half-maximal effect.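 As to activity change, negative = inhibition: plate controls were DMSO wells for no effect and GSK830371 inhibitor control at 10 µM for full effect.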 The note with it: WIP1 dephosphorylation of phosphopeptide, RapidFire MS; series mostly up to 63 µM; activity change, negative = inhibition: at the top concentration. The method, boiled down:
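RapidFire MS readout of dephosphorylated VEPPL-S-QETFS product, with 1 uM isotope-labelled peptide standard. Reaction: 10 nM WIP1, 2 uM phosphopeptide substrate, 5 min, room temperature, after 1 h compound preincubation; stopped with 0.5% formic acid.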
Turning to `NC1=NC(=O)C(c2ccccc2)O1` (stereo unspecified), the “activity change, negative = inhibition” value was 0.393% (inactive).
On to `COc1ccc2c(c1OC)C(=O)O[C@H]2[C@@H]1c2cc3c(cc2CCN1C)OCO3`, for which the “activity change, negative = inhibition” value is 3.82% (inactive).
On the same count and under the same terms, the same measure for `O=C(CCCN1CCC2(CC1)C(=O)NCN2c1ccccc1)c1ccc(F)cc1`: 0.508% (inactive); for `C[C@]12Cc3cn[nH]c3C[C@@H]1CC[C@@H]1[C@@H]2CC[C@@]2(C)[C@H]1CC[C@]2(C)O`: -2.96% (inactive).
With `CCOC(=O)CC(SP(=S)(OC)OC)C(=O)OCC` (stereo unspecified), the Potency result is “inactive”.
As for `CN1C(=O)CCS(=O)(=O)C1c1ccc(Cl)cc1` (stereo unspecified), the “activity change, negative = inhibition” value was 4.92% (inactive).
With `O=C1OC(c2ccc(O)c(S(=O)(=O)O)c2)(c2ccc(O)c(S(=O)(=O)O)c2)c2c(Br)c(Br)c(Br)c(Br)c21`, the Potency was 10 µM (active).
In the case of `CN1C(=O)COc2c(C(=O)NC3CN4CCC3CC4)cc(Cl)cc21` (stereo unspecified), the “activity change, negative = inhibition” value was -4.66% (inactive).
As for `CC(C)c1cccc(C(C)C)c1O`, the “activity change, negative = inhibition” value was -3.17% (inactive).
Still for that read-out and setting: the result for `CCC1(c2ccc(N)cc2)CCC(=O)NC1=O` (stereo unspecified) reads -0.141% (inactive); that for `O=c1[nH]oc2c1CCNC2`, -5.95% (inactive); that for `NCCc1ccc(O)cc1`, 6.82% (inactive).
`COc1cccc2c1C(=O)c1c(O)c3c(c(O)c1C2=O)C[C@@](O)(C(=O)CO)CC3OC1CC(N2CCOC(OC)C2)C(O)C(C)O1` (stereo partly specified): the “activity change, negative = inhibition” value was -0.228% (inactive).
On the same count and under the same terms, the result for `Cc1ncsc1CCCl` reads 7.91% (inactive).
Still for that read-out and setting: the result for `C=C(C)[C@H]1CN[C@H](C(=O)O)[C@H]1CC(=O)O` reads -0.32% (inactive); that for `CC(NC(C)(C)C)C(=O)c1cccc(Cl)c1` (stereo unspecified), 5.79% (inactive); that for `CC(C)(C)NCC(O)c1ccccc1Cl` (stereo unspecified), 0.446% (inactive).
`O=C(O)CCCc1ccc(N(CCCl)CCCl)cc1`: the “activity change, negative = inhibition” value was -7.03% (inactive).
On the same count and under the same terms, the result for `COP(=S)(OC)SCN1C(=O)c2ccccc2C1=O` reads -4% (inactive).
On the same count and under the same terms, the result for `CC(C)N(CCC(C(N)=O)(c1ccccc1)c1ccccn1)C(C)C` (stereo unspecified) reads 5.79% (inactive).

A further test shares this target. Briefly: Rhodamine-PBP qHTS Assay for Modulators of WT P53-Induced Phosphatase 1 (WIP1) (AID 1347425). Also: % of control where 0% means no effect. As to conditions: recombinant WIP1, Rhodamine-PBP phosphate fluorescence, real-time; series mostly up to 57.5 µM; activity change, negative = inhibition: at the top concentration. Put shortly:
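Read-out: Rhodamine-PBP fluorescence (ex 525/em 598 nm) for released Pi, read each minute for 11 min after adding 10 uM VEPPL-pS-QETFS; signal taken as f1 minus pre-substrate f0. Enzyme 5 nM WIP1 with 1 hr room-temperature compound preincubation.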
A general note: Quantitative high-throughput screening tests each substance at several concentrations.
For the compound `NC1=NC(=O)C(c2ccccc2)O1` (stereo unspecified), the “activity change, negative = inhibition” value is 4.34% (inactive).
Still for that read-out and setting: the same measure for `COc1ccc2c(c1OC)C(=O)O[C@H]2[C@@H]1c2cc3c(cc2CCN1C)OCO3`: 12.4% (inactive); for `O=C(CCCN1CCC2(CC1)C(=O)NCN2c1ccccc1)c1ccc(F)cc1`: 6.14% (inactive).
Consider `C[C@]12Cc3cn[nH]c3C[C@@H]1CC[C@@H]1[C@@H]2CC[C@@]2(C)[C@H]1CC[C@]2(C)O`, for which the “activity change, negative = inhibition” value is -1.54% (inactive).
For the compound `CN1C(=O)CCS(=O)(=O)C1c1ccc(Cl)cc1` (stereo unspecified), the “activity change, negative = inhibition” value was 7.42% (inactive).
Consider `CN1C(=O)COc2c(C(=O)NC3CN4CCC3CC4)cc(Cl)cc21` (stereo unspecified), for which the “activity change, negative = inhibition” value was 7.88% (inactive).
In the case of `CC(C)c1cccc(C(C)C)c1O`, the “activity change, negative = inhibition” value is -6.93% (inactive).
Same read-out and setting: the result for `CCC1(c2ccc(N)cc2)CCC(=O)NC1=O` (stereo unspecified) reads -7.49% (inactive); that for `O=c1[nH]oc2c1CCNC2`, -7.86% (inactive); that for `NCCc1ccc(O)cc1`, 4.92% (inactive).
Turning to `COc1cccc2c1C(=O)c1c(O)c3c(c(O)c1C2=O)C[C@@](O)(C(=O)CO)CC3OC1CC(N2CCOC(OC)C2)C(O)C(C)O1` (stereo partly specified), the “activity change, negative = inhibition” value is -22.1% (inactive).
`Cc1ncsc1CCCl`: the “activity change, negative = inhibition” value was -2.4% (inactive).
Same read-out and setting: the same measure for `C=C(C)[C@H]1CN[C@H](C(=O)O)[C@H]1CC(=O)O`: 9.58% (inactive); for `CC(NC(C)(C)C)C(=O)c1cccc(Cl)c1` (stereo unspecified): 2.69% (inactive).
For `CC(C)(C)NCC(O)c1ccccc1Cl` (stereo unspecified), the “activity change, negative = inhibition” value is 1.39% (inactive).
Same read-out and setting: the same measure for `O=C(O)CCCc1ccc(N(CCCl)CCCl)cc1`: -11.4% (inactive); for `O=P1(N(CCCl)CCCl)NCCCO1` (stereo unspecified): -2.19% (inactive).

Tested on in the next test: not listed separately
Briefly: Validation qHTS assay for inhibitors of Activation Induced Cytidine Deaminase (AID): UDG Counterscreen signal (AID 1347427). Also: 0% is about no effect. The note with it: biochemical UDG counterscreen, fluorescence signal; series mostly up to 115 µM; activity, negative = inhibition: at the top concentration. Put shortly:
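Fluorescence at 560 nm excitation, 665 nm emission reports UDG signal after 250 mM NaOH (2x) addition and 30 min. Enzymes (AID 1 uM, UDG 2 U/mL, at 4/3x) preincubated 10 min with compound, then 4 h with 4x 250 nM DJC20/DJC23 substrate at room temperature.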
For the compound `COc1ccc2c(c1OC)C(=O)O[C@H]2[C@@H]1c2cc3c(cc2CCN1C)OCO3`, the “activity, negative = inhibition” value is 7.81% (inactive).
Same read-out and setting: the same measure for `O=C(CCCN1CCC2(CC1)C(=O)NCN2c1ccccc1)c1ccc(F)cc1`: 7.06% (inactive).
Consider `CN1C(=O)CCS(=O)(=O)C1c1ccc(Cl)cc1` (stereo unspecified), for which the “activity, negative = inhibition” value was 3.24% (inactive).
`CC(C)c1cccc(C(C)C)c1O`: the “activity, negative = inhibition” value was 14.5% (inactive).
On the same count and under the same terms, the result for `CCC1(c2ccc(N)cc2)CCC(=O)NC1=O` (stereo unspecified) reads 13% (inactive).
Take `O=c1[nH]oc2c1CCNC2`: the “activity, negative = inhibition” value was 8.29% (inactive).
Same read-out and setting: the same measure for `NCCc1ccc(O)cc1`: 11.3% (inactive); for `Cc1ncsc1CCCl`: 7.72% (inactive).
Take `C=C(C)[C@H]1CN[C@H](C(=O)O)[C@H]1CC(=O)O`: the “activity, negative = inhibition” value is 16.9% (inactive).
Consider `CC(NC(C)(C)C)C(=O)c1cccc(Cl)c1` (stereo unspecified), for which the “activity, negative = inhibition” value is 12.7% (inactive).
Turning to `CC(C)(C)NCC(O)c1ccccc1Cl` (stereo unspecified), the “activity, negative = inhibition” value was 13.6% (inactive).
On the same count and under the same terms, the result for `O=C(O)CCCc1ccc(N(CCCl)CCCl)cc1` reads 11.1% (inactive).
Regarding `O=P1(N(CCCl)CCCl)NCCCO1` (stereo unspecified), the “activity, negative = inhibition” value was -3.43% (inactive).
Take `CC(C)N(CCC(C(N)=O)(c1ccccc1)c1ccccn1)C(C)C` (stereo unspecified): the outcome was inactive.
